The whole screen tested about 5,500 compounds, of which about 2,000 (36%) were called active. Roughly 18% stayed inconclusive and do not appear here. Cut-off read from the data, not from the text of the source: active = normalized growth mostly below about 0.91 (no sharp cut-off); inconclusive = no clear call, values can overlap the other calls; inactive = mostly above about 0.92. This is one part of the list.
Assay: chemical genetic growth profiling, strain panel (AID 1159580);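 note: tested at 20 µM; growth read once vehicle control cultures reached saturation at 30 °C; 1 = growth at the plate median or of vehicle wells; lower values mean less growth of the strain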
Conditions: growth OD

Measured: normalized growth

CC(=O)NCc1c(I)c(NC(C)=O)c(I)c(C(=O)O)c1I
inactive: S. cerevisiae deletion strains, locus YJR075W, strain HOC1, stronger effect = lower value 1.01 | S. cerevisiae deletion strains, locus YKL009W, strain mrt4, stronger effect = lower value 1.1 | S. cerevisiae deletion strains, locus YKL068W, stronger effect = lower value 0.977 | S. cerevisiae deletion strains, locus YKL085W, strain MDH1 (second series), stronger effect = lower value 1.01 | S. cerevisiae deletion strains, locus YKL085W, strain MDH1, stronger effect = lower value 1.01 | S. cerevisiae deletion strains, locus YKL160W, strain elf1, stronger effect = lower value 0.981 | S. cerevisiae deletion strains, locus YKL190W, strain CNB1, stronger effect = lower value 0.997 | S. cerevisiae deletion strains, locus YKR001C, strain vps1, stronger effect = lower value 1 | S. cerevisiae deletion strains, locus YKR026C, strain gcn3, stronger effect = lower value 0.994 | S. cerevisiae deletion strains, locus YKR091W, strain srl3, stronger effect = lower value 0.998 | S. cerevisiae deletion strains, locus YLL001W, strain dnm1, stronger effect = lower value 0.999 | S. cerevisiae deletion strains, locus YLL026W, stronger effect = lower value 0.991 | S. cerevisiae deletion strains, locus YLL041C, strain sdh2, stronger effect = lower value 0.995 | S. cerevisiae deletion strains, locus YLR027C, strain aat2, stronger effect = lower value 1 | S. cerevisiae deletion strains, locus YLR039C, strain RIC1, stronger effect = lower value 1 | S. cerevisiae deletion strains, locus YLR058C, strain SHM2, stronger effect = lower value 0.999 | S. cerevisiae deletion strains, locus YLR102C, strain apc9, stronger effect = lower value 0.993 | S. cerevisiae deletion strains, locus YLR113W, strain HOG1, stronger effect = lower value 1.02 | S. cerevisiae deletion strains, locus YLR221C, strain rsa3, stronger effect = lower value 0.992 | S. cerevisiae deletion strains, locus YLR258W, strain gsy2, stronger effect = lower value 1 | S. cerevisiae deletion strains, locus YLR262C, strain YPT6 (second series), stronger effect = lower value 1 | S. cerevisiae deletion strains, locus YLR262C, strain YPT6, stronger effect = lower value 0.991 | S. cerevisiae deletion strains, locus YLR268W, strain sec22, stronger effect = lower value 0.97 | S. cerevisiae deletion strains, locus YLR320W, strain mms22, stronger effect = lower value 0.978 | S. cerevisiae deletion strains, locus YLR330W, strain CHS5, stronger effect = lower value 0.992 | S. cerevisiae deletion strains, locus YLR342W, strain FKS1 (second series), stronger effect = lower value 1.04 | S. cerevisiae deletion strains, locus YLR342W, strain FKS1, stronger effect = lower value 0.999 | S. cerevisiae deletion strains, locus YLR357W, strain rsc2, stronger effect = lower value 1.01 | S. cerevisiae deletion strains, locus YLR370C, strain arc18, stronger effect = lower value 1 | S. cerevisiae deletion strains, locus YLR371W, strain rom2, stronger effect = lower value 0.99 | S. cerevisiae deletion strains, locus YLR384C, strain iki3, stronger effect = lower value 0.987 | S. cerevisiae deletion strains, locus YLR418C, strain cdc73, stronger effect = lower value 1.02 | S. cerevisiae deletion strains, locus YML016C, strain PPZ1, stronger effect = lower value 1 | S. cerevisiae deletion strains, locus YML032C, strain rad52, stronger effect = lower value 0.998 | S. cerevisiae deletion strains, locus YML120C, strain ndi1, stronger effect = lower value 0.994 | S. cerevisiae deletion strains, locus YML124C, strain tub3, stronger effect = lower value 1 | S. cerevisiae deletion strains, locus YMR058W, strain fet3, stronger effect = lower value 0.995 | S. cerevisiae deletion strains, locus YMR078C, strain ctf18, stronger effect = lower value 0.984 | S. cerevisiae deletion strains, locus YMR125W, strain sto1, stronger effect = lower value 1.02 | S. cerevisiae deletion strains, locus YMR129W, stronger effect = lower value 1 | S. cerevisiae deletion strains, locus YMR205C, strain PFK2, stronger effect = lower value 1.01 | S. cerevisiae deletion strains, locus YMR223W, strain ubp8, stronger effect = lower value 1.02 | S. cerevisiae deletion strains, locus YMR231W, strain pep5, stronger effect = lower value 0.991 | S. cerevisiae deletion strains, locus YMR263W, strain SAP30, stronger effect = lower value 0.987 | S. cerevisiae deletion strains, locus YMR307W, strain GAS1, stronger effect = lower value 1.08 | S. cerevisiae deletion strains, locus YNL067W, strain RPL9B, stronger effect = lower value 0.987 | S. cerevisiae deletion strains, locus YNL071W, strain lat1, stronger effect = lower value 1 | S. cerevisiae deletion strains, locus YNL128W, strain TEP1, stronger effect = lower value 0.988 | S. cerevisiae deletion strains, locus YNL153C, strain GIM3, stronger effect = lower value 0.999 | S. cerevisiae deletion strains, locus YNL183C, strain NPR1, stronger effect = lower value 0.963 | S. cerevisiae deletion strains, locus YNL209W, strain ssb2, stronger effect = lower value 1 | S. cerevisiae deletion strains, locus YNL233W, strain BNI4, stronger effect = lower value 1.01 | S. cerevisiae deletion strains, locus YNL248C, strain rpa49, stronger effect = lower value 0.996 | S. cerevisiae deletion strains, locus YNL250W, strain rad50, stronger effect = lower value 0.99 | S. cerevisiae deletion strains, locus YNL271C, strain bni1, stronger effect = lower value 0.989 | S. cerevisiae deletion strains, locus YNL298W, strain CLA4, stronger effect = lower value 0.995 | S. cerevisiae deletion strains, locus YNL307C, strain MCK1, stronger effect = lower value 0.997 | S. cerevisiae deletion strains, locus YNL322C, strain KRE1 (second series), stronger effect = lower value 0.989 | S. cerevisiae deletion strains, locus YNL322C, strain KRE1, stronger effect = lower value 0.994 | S. cerevisiae deletion strains, locus YNR049C, strain mso1, stronger effect = lower value 0.996 | S. cerevisiae deletion strains, locus YNR052C, strain pop2, stronger effect = lower value 0.978 | S. cerevisiae deletion strains, locus YOL006C, strain TOP1, stronger effect = lower value 0.981 | S. cerevisiae deletion strains, locus YOL012C, strain htz1 0.964 | S. cerevisiae deletion strains, locus YOL147C, strain pex11, stronger effect = lower value 0.995 | S. cerevisiae deletion strains, locus YOR001W, strain rrp6, stronger effect = lower value 1.01 | S. cerevisiae deletion strains, locus YOR061W, strain CKA2, stronger effect = lower value 1 | S. cerevisiae deletion strains, locus YOR069W, strain VPS5, stronger effect = lower value 0.998 | S. cerevisiae deletion strains, locus YOR070C, strain gyp1, stronger effect = lower value 0.998 | S. cerevisiae deletion strains, locus YOR080W, strain dia2, stronger effect = lower value 0.995 | S. cerevisiae deletion strains, locus YOR083W, strain WHI5, stronger effect = lower value 0.983 | S. cerevisiae deletion strains, locus YOR106W, strain vam3, stronger effect = lower value 0.979 | S. cerevisiae deletion strains, locus YOR136W, strain idh2, stronger effect = lower value 0.999 | S. cerevisiae deletion strains, locus YOR144C, strain elg1, stronger effect = lower value 0.984 | S. cerevisiae deletion strains, locus YOR184W, strain ser1, stronger effect = lower value 0.995 | S. cerevisiae deletion strains, locus YOR231W, strain MKK1, stronger effect = lower value 1.03 | S. cerevisiae deletion strains, locus YOR265W, strain rbl2, stronger effect = lower value 0.994 | S. cerevisiae deletion strains, locus YOR270C, strain vph1, stronger effect = lower value 1.02 | S. cerevisiae deletion strains, locus YOR290C, strain snf2, stronger effect = lower value 1.01 | S. cerevisiae deletion strains, locus YOR316C, strain cot1, stronger effect = lower value 0.986 | S. cerevisiae deletion strains, locus YPL051W, strain arl3, stronger effect = lower value 0.997 | S. cerevisiae deletion strains, locus YPL055C, strain LGE1, stronger effect = lower value 0.984 | S. cerevisiae deletion strains, locus YPL078C, strain atp4, stronger effect = lower value 1 | S. cerevisiae deletion strains, locus YPL106C, strain sse1, stronger effect = lower value 0.993 | S. cerevisiae deletion strains, locus YPL240C, strain hsp82, stronger effect = lower value 0.98 | S. cerevisiae deletion strains, locus YPL241C, strain CIN2, stronger effect = lower value 1 | S. cerevisiae deletion strains, locus YPL256C, strain CLN2, stronger effect = lower value 1.01 | S. cerevisiae deletion strains, locus YPR119W, strain clb2, stronger effect = lower value 0.999 | S. cerevisiae deletion strains, locus YPR141C, strain kar3, stronger effect = lower value 0.986 | S. cerevisiae deletion strains, locus YPR163C, strain tif3, stronger effect = lower value 1 | S. cerevisiae deletion strains, locus YPR167C, strain met16, stronger effect = lower value 0.985 | S. cerevisiae deletion strains, strain wtn01, stronger effect = lower value 0.989 | S. cerevisiae strains, strain wild type, stronger effect = lower value 1
